Assay outcomes from PubChem.
A selection: hits, their analogues and other compounds. The true share with any hit is near 21%.
HCMV inh: blocks human cytomegalovirus replication | HFF cells, HCMV-luciferase reporter, 72 h; hits give low values | activity change, negative = inhibition, % at 57.5 µM | hit rate 4.5% among 410,000; in the data active = activity change below about -60%; inconclusive = no clear call, values can overlap the other calls; inactive = above about -39%
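Steps: HFFs plated, 16 h 37C; compounds added; HCMV-luciferase added to MOI 1 PFU/cell; 72 h 37C; OneGlo reagent, 5 min room temperature; luminescence read, normalized to controls.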
Pf growth 96h: P. falciparum growth inhibition at 96 hours. P. falciparum luciferase reporter growth, 96 h. Potency, µM (doses to about 28.7 µM), hits mostly inhibitors. hit rate 6.9% among 320,000. AID 504834
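P. falciparum expressing integrated firefly luciferase, in erythrocytes at 2% hematocrit, 0.05% parasitemia, incubated with compounds 96 h at 37 C, 5% CO2. Growth inhibition read as loss of luminescence; two-generation exposure targets delayed-death apicoplast inhibitors.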
Shiga toxin inh: blocks Shiga toxin action in Vero cells. Vero cells, Shiga toxin protein synthesis inhibition reporter. inhibition, % at 38.7 µM. hit rate 9.2% among 290,000; in the data active = inhibition mostly above about 28%, no sharp cut-off; inactive = mostly below about 43%
Pf growth 48h: P. falciparum growth inhibition at 48 hours (one generation) | P. falciparum luciferase growth in erythrocytes, 48 h | Potency, µM (series often up to 28.7 µM), most hits filed as inhibitors | hit rate 5.9% among 310,000 | AID 504832
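A one-generation exposure of luciferase-tagged malaria parasites in RPMI 1640/Albumax erythrocyte culture, 37 C and 5% CO2. Inhibition is inferred from decreased luminescence after adding detection reagent.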
CHX counter: counter-screen hit for Shiga toxin inhibitors, cycloheximide; cell reporter, cycloheximide protein synthesis inhibition counterscreen; max response, %; hit rate 12% among 300,000; in the data active = max response mostly above about 13%, no sharp cut-off; inactive = mostly below about 14%; also: read at 38.3 µM for the half of the compounds with a filed dose
HCV inh: HCV inhibition | Potency, µM (doses to about 41.8 µM), usual class: inhibitors | Huh7.5.1 HCVcc-Cre infection, luciferase reporter, 44 h | hit rate 3.4% among 340,000
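Compounds are dispensed onto cells plated 4 h earlier at 1,000 per well, with HCVcc-Cre virus (about 0.5 moi) added next. Following 44 h of culture, luminescent signal is measured for 15 sec after 15 min with substrate at room temperature.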
A number is an active result; – = inactive; ? = inconclusive; · = not tested or not shown; [ ] = another dose, or the depositor's remark. Unless noted, calls follow the shape of the dose curve; as a rule, active = well fitted inhibition curve with a large enough effect; inconclusive = small, poorly fitted or top-dose-only effect, or another doubt; inactive = no such curve, though single readings can be large or run the other way.

SMILES | HCMV inh | Pf growth 96h | Shiga toxin inh | Pf growth 48h | CHX counter | HCV inh
NC(c1ccccc1)c1csc(Nc2ccccn2)n1 (centres undefined) | – | · | · | · | · | ·
Cc1nc2c(C(=O)N3CCCCC3)cnn2c(C)c1Cc1ccccc1F | – | – | 157 | – | 71 | –
CC1CCN(C(=O)c2ccc(CNS(=O)(=O)c3ccc(C(C)(C)C)cc3)cc2)CC1 | – | · | · | · | · | 22.4µM
O=C1Oc2ccccc2C(=O)/C1=C\N1CCN(c2ccccc2)CC1 | – | – | – | – | 26 | –
COc1cccc(CNC(=O)CN2C(=O)N(c3ccc(C)cc3C)S(=O)(=O)c3ccccc32)c1OC | – | · | · | · | · | ·
CCOC(=O)c1c(-n2c(C)cc(C=C3C(=O)NC(=S)NC3=O)c2C)sc2c1CCCC2 | · | 11.7µM | – | 11.7µM | – | ?
COc1cccc(CNC(=O)CSc2nc3ccccc3nc2Cc2ccccc2)c1 | – | · | · | · | · | ·
CC1Cc2cc(S(=O)(=O)N3CCN(c4ccccc4F)CC3)ccc2N1C(=O)C1CCC1 (centres undefined) | – | · | · | · | · | ·
Cc1ccc(NC2=Nc3ccccc3N3C2=Nc2c(c(C)nn2-c2ccccc2)C3c2ccc(O)c(O)c2)cc1 (centres undefined) | -64 | ? | – | ? | – | –
O=C(Oc1c(CN2CCOCC2)cc(Cl)c2cccnc12)c1ccccc1F | -85 | 2.1µM | – | – | – | ?
CN(C)c1ccc(NC(=O)N2CCOCC2)cc1 | – | ? | 71.7 | 6.57µM | 39.4 | –
O=C(O)c1cc(-c2ccc(-c3ccc(F)cc3)o2)nc2ccccc12 | – | – | 30.5 | – | – | –
Cc1ccc(NC(=O)CN2C(=O)NC(C)(CC(C)C)C2=O)c(Br)c1 (centres undefined) | – | · | · | · | · | –
CCOC(=O)Nc1nnc(-c2cccc(OC)c2)s1 | -66 | · | – | – | 15 | –
CCOc1ccccc1CN1C(=O)NC(C)(c2ccccc2)C1=O (centres undefined) | – | 9.3µM | – | – | – | –
Cc1ccc(N(CC(=O)N2CC(=O)Nc3ccccc32)S(=O)(=O)c2ccc3c(c2)OCCO3)cc1 | -62.5 | ? | – | 11.7µM | – | –
CC(C)CCOC(=O)c1ccc(N(C)C)cc1 | – | – | · | – | · | ·
CCCOc1c(Cl)cc(C(=O)N(Cc2cccc(OC)c2)C2CCS(=O)(=O)C2)cc1Cl (centres undefined) | – | · | · | · | · | ·
Cc1[nH]n(-c2ccccc2)c(=O)c1C=NC1CCCCCC1 | – | –[5.75 µM] | – | – | 20 | –
O=C(O)CCCCCCNS(=O)(=O)c1ccccc1 | – | – | – | · | – | –
Cc1ccccc1CSCCNC(=O)COc1ccc(Cl)cc1 | – | ? | – | – | – | –
COc1ccc(-c2csc(N(CCCN(C)C)C(=O)c3ccccc3Cl)n2)cc1 | – | · | · | · | · | ?
Cc1cc(C(=O)OCC(=O)NCc2cccs2)c2ccccc2n1 | – | – | – | – | – | –
CC(=O)c1cccc(NC(=O)CC(c2ccc(C)cc2)N2Cc3ccccc3C2=O)c1 (centres undefined) | – | · | · | · | · | ·
CCc1cc(=O)oc2cc(C)cc(OC(C)C(=O)NCCCn3ccnc3)c12 (centres undefined) | – | ? | – | 10µM | – | –
SMILES | HCMV inh | Pf growth 96h | Shiga toxin inh | Pf growth 48h | CHX counter | HCV inh
Cc1cn(CC(=O)NCCCc2ccccc2)c(=O)[nH]c1=O | – | · | · | · | · | 2.82µM
S=C(NCc1ccccc1)NCc1ccccn1 | – | – | – | – | – | –
Fc1ccccc1-c1nc2ccccc2[nH]1 | – | 13µM | 111 | – | 39 | –
C[C@@H]1NS(=O)(=O)[C@H]2C[C@@H]3C=C[C@]2(O3)[C@H]1OC(=O)c1ccc(C(C)(C)C)cc1 | – | ? | · | ? | · | –
Cc1ccc(Nc2n[nH]c(C)c2[N+](=O)[O-])cc1 | – | – | 43 | – | 29 | –
CN(CC(=O)Nc1c(Cl)cccc1Cl)C(=O)C1CC(=O)N(Cc2ccccc2)C1 (centres undefined) | – | ? | · | – | · | –
CC1CCC/C(=C\Nc2ccc(O)cc2)C1=O (centres undefined) | – | – | 80 | – | 52 | –
Oc1ccc(N=Nc2n[nH]c(-c3ccc(Br)cc3)n2)cc1 | -88 | – | – | – | 20 | –
CCOc1ccc(-c2cn3nc(CC(C)C)sc3n2)cc1 | – | · | · | · | · | ·
CN(C)C(=O)CSc1ncccc1-c1nc2ccccc2[nH]1 | – | – | – | – | – | –
